FMDV inh: High Throughput Screening for Foot and Mouth Disease Virus Antivirals; FMDV antiviral cell-based qHTS; Potency, µM (highest dose often 57.9 µM), without a hit: at the top dose activity change, negative = inhibition, most hits filed as inhibitors; actives 1.2% (n = 410,000); AID 1159524, 2015; calls by dose curve; tested in HEK293T cells; also: read-out not given here; potency is read from the fitted curve at half-maximal effect; % is scaled to controls: 0 for no effect and ±100 for the full control effect; nearly all actives have a fitted effect of over 45% in size
SARS PLpro yeast: qHTS of Yeast-based Assay for SARS-CoV PLP; Potency, µM (doses to about 32.9 µM), inactives show top-dose activity, positive = growth rescue, usual class: activators; AID 485353, 2010; S. cerevisiae expressing SARS-CoV PLpro, growth rescue; actives 0.19% (n = 330,000); calls by dose curve; also: potency is read from the fitted curve at half-maximal effect; 0% is about no effect; nearly all actives have a fitted effect of over 55% in size
HCMV inh: qHTS Assay for inhibitors of the human cytomegalovirus (HCMV) | HFF cells, HCMV-luciferase reporter, 72 h; hits give low values | activity change, negative = inhibition, % at 57.5 µM | actives 4.5% (n = 410,000) | AID 1259415, 2018; in the data active = activity change below about -60%; inconclusive = no clear call, values can overlap the other calls; inactive = above about -39%; also: % is scaled to controls: 0 for no effect and ±100 for the full control effect
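Two-dose cell screen: HFF monolayers treated with compounds and infected with luciferase-expressing HCMV at 1 PFU/cell, 72 h at 37C, then lysed for luciferase measurement.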
LASV entry inh: qHTS for Inhibitors of binding or entry into cells for Lassa Virus. Lassa virus pseudotype entry inhibition, cell reporter. Potency, µM (titrated, usually from 37.9 µM), inactives show top-dose activity change, negative = inhibition, usual class: inhibitors. actives 1.2% (n = 300,000); calls by dose curve; tested in HEK293 cells; also: potency is read from the fitted curve at half-maximal effect; % is scaled to controls: 0 for no effect and ±100 for the full control effect; nearly all actives have a fitted effect of over 50% in size
HCV inh: qHTS Assay for Inhibitors of Hepatitis C Virus (HCV) | Huh7.5.1 HCVcc-Cre infection, luciferase reporter, 44 h | Potency, µM (titrated, usually from 41.8 µM), for the others: top-dose activity change, negative = inhibition, hits mostly inhibitors | actives 3.4% (n = 340,000) | AID 651820, 2012; active = well fitted inhibition curve with a large enough effect; inconclusive = small, poorly fitted or top-dose-only effect, or another doubt; inactive = no such curve, though single readings can be large or run the other way; also: potency is read from the fitted curve at half-maximal effect; % is scaled to controls: 0 for no effect and ±100 for the full control effect
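HCVcc-Cre virus at an moi near 0.5 was added right after compound to cells cultured 4 h from seeding (1,000 cells/well). Luciferase activity was determined 44 h later, 15 min after substrate addition at RT.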
Marburg entry inh: qHTS for inhibitors of binding or entry into cells for Marburg Virus | Marburg virus pseudotyped entry inhibition, cell reporter | Potency, µM (series often up to 37.8 µM), for inactives: at the top dose activity change, negative = inhibition, usual class: inhibitors | actives 1.8% (n = 300,000); calls by dose curve; tested in HEK293 cells; also: potency is read from the fitted curve at half-maximal effect; % is scaled to controls: 0 for no effect and ±100 for the full control effect
* = called active by the depositor; ? = inconclusive; nt = no result shown; [ ] = dose if it differs, or a comment. Compounds with a hit are over-represented: about 8% of the library has one in this group of screens.

SMILES	FMDV inh	SARS PLpro yeast	HCMV inh	LASV entry inh	HCV inh	Marburg entry inh
O=[N+]([O-])c1cc(-c2nc(-c3ccncc3)no2)ccc1Cl	-21%	-34%	-64*	1%	4%	23%
CCc1nc2ccc(C(=O)Nc3cccc(C(C)=O)c3)cc2nc1CC	?	4%	-16	-4%	?	-9%
CCOC(=O)c1cnc2ccc(C)cc2c1N(C)Cc1ccccc1	-26%	-4%	-60*	?	-16%	?
CCCCNc1c(-c2ccc(SC(C)CC)c(OC)c2)nc2ccc(Cl)cn12 (stereo not given)	0%	0%	-16	nt	-4%	nt
O=C(Nc1cccc(-c2nc3cc(Cl)ccc3o2)c1)c1cc([N+](=O)[O-])ccc1N1CCOCC1	7%	nt	-63*	-3%[46.1 µM]	nt	6%[46.1 µM]
NS(=O)(=O)c1ccc(N2N=C(c3ccccc3)CC2c2ccccc2Br)cc1 (stereo not given)	-27%	-30%	-12	nt	-40%	nt
COc1cc(OC)c(OC)cc1CN1CCN(Cc2cccn2C)CC1	-6%	7%	17	0%	-8%	21µM*
CC(C)n1c(SCC(=O)N2c3ccccc3Sc3ccccc32)nc2c1c(=O)n(C)c(=O)n2C	nt	-6%	9	?	11µM*	9.2µM*
CC1(C)CC2CC(C)(CN2S(=O)(=O)c2ccc(C(=O)Nc3cccc(S(=O)(=O)N4CCOCC4)c3)cc2)C1 (stereo not given)	?	27%	-92*	?	11µM*	5.2µM*
Cc1cccc[n+]1CC(=O)/C=C1\N(C)c2ccccc2C1(C)C	?	25%	-95*	?	-30%	?
Cc1cccc(N2CCn3c2nc2c3c(=O)n(C/C=C/c3ccccc3)c(=O)n2C)c1	-10%	nt	-30	10%[46.1 µM]	nt	nt
N[C@@H](C(=O)O)[C@@H](CC(=O)O)c1ccc(Cl)cc1	-7%	nt	nt	nt	nt	nt
CCOc1cc(C#N)c(NC(=O)c2cccc(S(=O)(=O)N3CCOCC3)c2)cc1OCC	0%	nt	-6	11%[46.1 µM]	nt	3%[46.1 µM]
COc1ccc(/C=C/c2cc[n+](C(=O)Cc3ccccc3)cc2)cc1	?	-3%	-108*	-28%	-25%	-28%[46.1 µM]
CCOc1ccccc1NC(=O)CSc1nccn1-c1ccc(Cl)cc1	-8%	nt	-72*	1%[46.1 µM]	nt	nt
COc1ccc(N2CC(NC(=O)COc3ccccc3C)CC2=O)cc1OC (stereo not given)	-1%	nt	-7	?	nt	nt
Cc1c(Cl)cccc1NC(=O)CCC(=O)NNC(=O)c1ccccc1	-14%	18%	-12	2%	-2%	8%
OC(CNc1ccnc2cc(Cl)ccc12)CNC1CCCCC1 (stereo not given)	-16%	nt	-78*	?	?	?
Cc1ccc2nc(NC(=O)CSc3nccn3Cc3ccccc3)sc2c1	0%	nt	32	14%[46.1 µM]	nt	nt
O=C(c1ccccc1)c1ccccc1N1C(=O)C=CC1=O	?	-6%	-93*	?	?	?
CC(C)(c1ccccc1)c1ccc(OCC(O)CN2CCCC2)cc1 (stereo not given)	-1%	-3%	-32	?	?	2.8µM*
CCCCOc1ccc(C2=NC(c3ccncc3)=Nc3ccc(OCC)cc3N2)cc1	-12%	nt	-14	-23%[46.1 µM]	nt	?
O=c1[nH]c(CN(CCc2ccccc2)S(=O)(=O)c2ccc(Cl)cc2)nc2ccccc12	-17%	-12%	-17	2%	6%	1%
CC1CCN(S(=O)(=O)c2ccc(NC(=O)c3ccncc3)cc2)CC1	?	5%	-64*	?	11µM*	?
O=C(CN1C(=O)c2cccc3cccc1c23)Nc1ccccc1C(=O)NCc1ccco1	-24%	nt	-61*	?	-26%	?
N#Cc1ccc(NC(=O)CSc2nc3[nH]c(=O)cc(O)c3s2)cc1	-12%	2%	-92*	nt	25%	nt
COc1ccc(Cn2c(CO)cnc2SCc2cccc(C)c2)cc1	29%	nt	40	5%[46.1 µM]	nt	nt
CN(Cc1ccccc1)C(=O)CSc1nc(-c2ccc(F)cc2)cc(C(F)(F)F)n1	-28%	nt	-17	-12%[46.1 µM]	nt	?
Cc1ccc(OCCNC(=O)CCNS(=O)(=O)c2ccc(C)cc2)cc1	18%	-3%	-17	?	2%	-10%
